The source made the active and inactive calls. The calls were made as follows: active = hit-call score of the fitted dose curve at least 0.9, where 1 is the maximum; inactive = score below 0.9.
What was measured:
[1] = ATG_GLI_CIS: Attagene CIS-FACTORIAL HepG2 Assay for human Zinc Finger Protein GLI1 (AID 2282945); conditions: HepG2, Attagene cis-factorial reporter mRNA, GLI element; actives raise or lower the signal
How it was run: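 HepG2 cells transiently transfected with cis-promoter multiplexed reporter units report endogenous transcription factor activity. After 24 h chemical exposure, reporter mRNA was quantified by RT-PCR, 6-FAM labelling, HpaI digestion and capillary electrophoresis, with bidirectional fitting against DMSO.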

[2] = ATG_GRE_CIS: Attagene CIS-FACTORIAL HepG2 Assay for human Glucocorticoid Response Elements (GRE) (AID 2282947); conditions: HepG2 GRE cis-reporter, Attagene multiplex mRNA; actives raise or lower the signal
How it was run: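 Following 24 h chemical exposure of transiently transfected HepG2 cells, total RNA was reverse-transcribed and reporter cDNA amplified, fluorescently labelled and sized by capillary electrophoresis. Signal gain or loss was fitted relative to DMSO vehicle.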

[3] = ATG_ISRE_CIS: Attagene CIS-FACTORIAL HepG2 Assay for human Interferon Regulatory Factor 1 (IRF1) binding to an Interferon-Stimulated Response Element (ISRE) (AID 2282948); conditions: HepG2 ISRE cis-reporter (Attagene), mRNA transcription readout; actives raise or lower the signal
How it was run: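 Transfected HepG2 (multiple reporter transcription units, cis elements) dosed 24 h. RNA → oligo(dT) RT → PCR → 6-FAM primer extension → HpaI → CE. DMSO = negative control/baseline.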

[4] = ATG_M_32_CIS: Attagene CIS-FACTORIAL HepG2 Assay for M32 Transcription Factor (Internal Marker) (AID 2282949); conditions: HepG2 Attagene cis-factorial M32 reporter, mRNA; actives raise or lower the signal;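 also: background control marker of the multiplexed CIS panel rather than a real target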
How it was run: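 Fluorescent capillary electrophoresis peaks of HpaI-digested, FAM-labelled RT-PCR reporter products give the signal. Source: transiently transfected human liver HepG2 cells, 24 h after chemical dosing; bidirectional fitting against DMSO.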

[5] = ATG_M_06_CIS: Attagene CIS-FACTORIAL HepG2 Assay for M06 Transcription Factor (Internal Marker) (AID 2282950); conditions: HepG2 Attagene CIS-FACTORIAL M06 internal marker reporter; actives raise or lower the signal
How it was run: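 Read-out is fluorescence of labelled reporter cDNA fragments resolved by capillary electrophoresis after RT-PCR. Cells: HepG2 carrying transfected cis-promoter reporter units, treated 24 h. Gain or loss of signal fitted relative to DMSO.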

[6] = biological target: Hypoxia-inducible factor 1-alpha (Homo sapiens) (UniProt Q16665); experiment: ATG_HIF1a_CIS: Attagene CIS-FACTORIAL HepG2 Assay for human Hypoxia Inducible Factor 1 (HIF1A) (AID 2282951); conditions: HepG2 Attagene cis-factorial HIF1a reporter transcription; actives raise or lower the signal
How it was run: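 Dosed 24 h, transfected HepG2 cells yielded total RNA whose reporter transcripts were RT-PCR-amplified and sized by capillary electrophoresis using fluorescent labelling; DMSO defined baseline, with gain and loss of signal both fitted.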

[7] = biological target: Hepatocyte nuclear factor 6 (Homo sapiens) (UniProt Q9UBC0); experiment: ATG_HNF6_CIS: Attagene CIS-FACTORIAL HepG2 Assay for human Hepatocyte Nuclear Factor 6 (HNF6) (AID 2282952); conditions: HepG2 Attagene cis-factorial HNF6 reporter transcription; actives raise or lower the signal
How it was run: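 HepG2 cells transiently transfected with cis-element-driven multiplexed reporter units measuring endogenous transcription factor activity. After 24 h exposure, reporter mRNA quantified by RT-PCR, FAM-labelled fragments and capillary electrophoresis; bidirectional fitting versus DMSO.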

[8] = biological target: Heat shock factor protein 1 (Homo sapiens) (UniProt Q00613); experiment: ATG_HSE_CIS: Attagene CIS-FACTORIAL HepG2 Assay for human Heat Shock Transcription Factor 1 (HSE) (AID 2282953); conditions: HepG2 HSE cis-reporter, Attagene RNA transcription; actives raise or lower the signal
How it was run: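 HepG2, transient MRTU transfection, cis-promoter reporters (endogenous TF activity). 24 h compound. RNA → oligo(dT) RT → PCR → 6-FAM primer extension → HpaI cut → CE. Bidirectional fit vs DMSO.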

[9] = ATG_MRE_CIS: Attagene CIS-FACTORIAL HepG2 Assay for human Metal Responsive Element (MRE) (AID 2282954); conditions: HepG2 MRE cis-reporter transcription, Attagene multiplex; actives raise or lower the signal
How it was run: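 Step one: transfect HepG2 with cis-regulated reporter units. Step two: dose 24 h. Step three: isolate RNA, RT-PCR, 6-FAM label, HpaI digest, capillary electrophoresis. Fit bidirectionally to DMSO.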

[10] = biological target: Paired box protein Pax-6 (Homo sapiens) (UniProt P26367); experiment: ATG_Pax6_CIS: Attagene CIS-FACTORIAL HepG2 Assay for human Paired Box 6 (PAX6) (AID 2282956); conditions: HepG2 CIS-FACTORIAL PAX6 reporter transcription, RNA readout; actives raise or lower the signal
How it was run: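 Transient MRTU transfection of HepG2 → compound exposure 24 h → TriZol RNA, oligo(dT) RT → PCR, 6-FAM primer extension, HpaI cut → capillary electrophoresis; activity fitted both directions against DMSO.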

[11] = ATG_PXRE_CIS: Attagene CIS-FACTORIAL HepG2 Assay for human Pregnane X Receptor Element (PXRE) (AID 2282957); conditions: HepG2 Attagene CIS-FACTORIAL PXRE reporter, mRNA; actives raise or lower the signal
How it was run: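 HepG2 cells transiently transfected with cis-element-driven multiplexed reporter units; after 24 h chemical exposure, reporter mRNA measured by RT-PCR, 6-FAM labelling, HpaI digestion and capillary electrophoresis. Bidirectional fitting relative to DMSO.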

[12] = ATG_PPRE_CIS: Attagene CIS-FACTORIAL HepG2 Assay for human Peroxisome Proliferator-activated Response Element (PPRE) (AID 2282958); conditions: HepG2 PPRE cis-element reporter, Attagene transcription factor profiling; actives raise or lower the signal
How it was run: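 Measured endpoint: PPRE-controlled reporter mRNA, detected by RT-PCR and capillary electrophoresis fluorescence, from transiently transfected HepG2 cells 24 h after dosing. Curves fitted in both directions using DMSO baseline.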

[13] = ATG_RORE_CIS: Attagene CIS-FACTORIAL HepG2 Assay for human RAR-related Orphan Receptor Element (RORE) (AID 2282959); conditions: HepG2 Attagene cis-factorial RORE reporter, mRNA; actives raise or lower the signal
How it was run: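 Transiently transfected HepG2 reporter cells were treated 24 h. Reporter transcripts were detected by RT-PCR and capillary electrophoresis, with bidirectional fitting against DMSO.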

[14] = ATG_Sox_CIS: Attagene CIS-FACTORIAL HepG2 Assay for human SRY-box transcription factor (SOX) (AID 2282960); conditions: HepG2 Attagene cis-factorial SOX reporter, mRNA; actives raise or lower the signal
How it was run: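 Gain- or loss-of-signal endpoint, fitted bidirectionally with DMSO as negative control. Based on reporter mRNA from transfected HepG2 cells harvested 24 h post-treatment and quantified via RT-PCR and capillary electrophoresis.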

[15] = biological target: Transcription factor Sp1 (Homo sapiens) (UniProt P08047); experiment: ATG_Sp1_CIS: Attagene CIS-FACTORIAL HepG2 Assay for human Specificity Protein 1 (Sp1) (AID 2282961); conditions: HepG2 Sp1 cis-reporter transcription, actives raise or lower the signal
How it was run: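 Endpoint reflects endogenous Sp1 transcriptional activity, not an exogenous fusion protein: HepG2 cells with transfected cis-regulated reporters, 24 h dosing, RT-PCR/capillary electrophoresis mRNA read-out, DMSO-normalised bidirectional fit.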

[16] = ATG_SREBP_CIS: Attagene CIS-FACTORIAL HepG2 Assay for human Sterol Regulatory Element Binding (SREBP) (AID 2282962); conditions: HepG2 Attagene cis-factorial SREBP reporter, mRNA; actives raise or lower the signal
How it was run: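 Transfected HepG2 (cis-regulated reporter library, endogenous TFs) → compound 24 h → total RNA → oligo(dT) RT → reporter-specific PCR → FAM primer extension, HpaI cut → CE fluorescence. Fit bidirectional vs DMSO.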

[17] = biological target: Signal transducer and activator of transcription 3 (Homo sapiens) (UniProt P40763); experiment: ATG_STAT3_CIS: Attagene CIS-FACTORIAL HepG2 Assay for human Signal Transducer and Activator of Transcription 3 (STAT3) (AID 2282963); conditions: HepG2, Attagene cis-factorial STAT3 reporter transcription; actives raise or lower the signal
How it was run: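 Transcript-level reporter assay. HepG2 transient MRTU transfection, 24 h exposure, fluorescence detection after RT-PCR and CE; DMSO baseline.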

[18] = ATG_TA_CIS: Attagene CIS-FACTORIAL HepG2 Assay for human TA Basal Promoter (AID 2282964); conditions: HepG2 Attagene CIS-factorial TA basal promoter reporter; actives raise or lower the signal
How it was run: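 Read-out: fluorescent reporter-transcript fragments resolved by capillary electrophoresis after RT-PCR and HpaI digestion. Source: HepG2 cells carrying transiently transfected multi-reporter cis constructs, treated 24 h. Endpoint fitted bidirectionally relative to DMSO.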

[19] = ATG_PBREM_CIS: Attagene CIS-FACTORIAL HepG2 Assay for human Phenobarbital-responsive Enhancer Module (PBREM) (AID 2282955); conditions: HepG2 PBREM cis-reporter, Attagene multiplexed transcription; actives raise or lower the signal
How it was run: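 Transfected liver-derived HepG2 cells exposed 24 h; PBREM reporter transcript quantified via RT-PCR and capillary electrophoresis, with activity in either direction referenced to DMSO.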

Measured: AC50

Signal transducer and activator of transcription 3 (Homo sapiens), sequence (P40763 whole entry, looked up): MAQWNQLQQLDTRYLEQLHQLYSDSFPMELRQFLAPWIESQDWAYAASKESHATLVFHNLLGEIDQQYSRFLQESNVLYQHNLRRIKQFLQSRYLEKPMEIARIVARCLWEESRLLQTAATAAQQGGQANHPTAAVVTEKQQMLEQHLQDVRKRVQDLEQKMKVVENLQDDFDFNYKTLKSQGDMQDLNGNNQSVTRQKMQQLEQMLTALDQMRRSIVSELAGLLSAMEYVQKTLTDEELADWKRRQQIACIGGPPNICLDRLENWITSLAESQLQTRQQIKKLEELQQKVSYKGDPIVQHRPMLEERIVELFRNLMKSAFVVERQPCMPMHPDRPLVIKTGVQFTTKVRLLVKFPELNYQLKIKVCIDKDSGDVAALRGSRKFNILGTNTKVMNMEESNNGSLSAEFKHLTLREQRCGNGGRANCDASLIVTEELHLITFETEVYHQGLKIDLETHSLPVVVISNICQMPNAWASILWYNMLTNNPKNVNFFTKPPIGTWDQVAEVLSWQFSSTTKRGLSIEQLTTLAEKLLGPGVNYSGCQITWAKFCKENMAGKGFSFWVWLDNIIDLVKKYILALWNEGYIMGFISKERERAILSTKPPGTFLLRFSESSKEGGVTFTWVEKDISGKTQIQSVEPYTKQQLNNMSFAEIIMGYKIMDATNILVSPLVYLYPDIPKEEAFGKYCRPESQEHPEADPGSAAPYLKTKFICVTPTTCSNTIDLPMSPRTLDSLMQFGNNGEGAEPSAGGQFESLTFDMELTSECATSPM
Hypoxia-inducible factor 1-alpha (Homo sapiens), sequence (Q16665 whole entry, looked up): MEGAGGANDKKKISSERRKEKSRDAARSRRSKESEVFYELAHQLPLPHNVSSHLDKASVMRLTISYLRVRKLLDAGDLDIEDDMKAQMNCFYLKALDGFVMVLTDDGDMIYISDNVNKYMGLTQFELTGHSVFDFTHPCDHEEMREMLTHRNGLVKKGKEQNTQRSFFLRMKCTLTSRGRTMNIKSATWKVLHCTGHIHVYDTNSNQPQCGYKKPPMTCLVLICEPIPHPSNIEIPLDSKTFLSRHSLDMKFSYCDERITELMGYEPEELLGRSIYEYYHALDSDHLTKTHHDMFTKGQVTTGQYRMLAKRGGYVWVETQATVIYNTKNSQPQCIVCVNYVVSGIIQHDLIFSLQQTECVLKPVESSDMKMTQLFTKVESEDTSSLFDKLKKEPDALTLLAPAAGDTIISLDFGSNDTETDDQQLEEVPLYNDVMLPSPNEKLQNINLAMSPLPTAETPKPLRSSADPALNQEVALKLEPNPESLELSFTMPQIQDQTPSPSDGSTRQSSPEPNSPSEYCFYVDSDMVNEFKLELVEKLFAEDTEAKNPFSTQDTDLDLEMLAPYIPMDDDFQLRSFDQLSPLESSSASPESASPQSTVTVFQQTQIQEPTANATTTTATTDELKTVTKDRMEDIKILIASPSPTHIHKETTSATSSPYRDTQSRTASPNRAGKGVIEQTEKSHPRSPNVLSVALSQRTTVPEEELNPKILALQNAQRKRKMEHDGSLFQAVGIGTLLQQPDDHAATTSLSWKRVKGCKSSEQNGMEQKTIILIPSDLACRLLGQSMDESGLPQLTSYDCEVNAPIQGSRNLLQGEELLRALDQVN
Paired box protein Pax-6 (Homo sapiens), sequence (P26367 whole entry, looked up): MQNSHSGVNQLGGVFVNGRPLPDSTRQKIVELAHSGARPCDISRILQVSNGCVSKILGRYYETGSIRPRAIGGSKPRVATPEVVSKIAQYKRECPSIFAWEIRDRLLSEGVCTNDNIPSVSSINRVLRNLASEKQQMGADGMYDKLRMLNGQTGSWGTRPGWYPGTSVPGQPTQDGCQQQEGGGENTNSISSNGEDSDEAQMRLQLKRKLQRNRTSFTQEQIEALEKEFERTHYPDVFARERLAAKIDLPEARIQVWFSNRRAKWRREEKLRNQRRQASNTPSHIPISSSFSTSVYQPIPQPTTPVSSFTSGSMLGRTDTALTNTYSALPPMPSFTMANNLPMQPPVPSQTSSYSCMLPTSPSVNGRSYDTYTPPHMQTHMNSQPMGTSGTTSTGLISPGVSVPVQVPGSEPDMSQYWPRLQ
Transcription factor Sp1 (Homo sapiens), sequence (P08047 whole entry, looked up, the tested form may be a part): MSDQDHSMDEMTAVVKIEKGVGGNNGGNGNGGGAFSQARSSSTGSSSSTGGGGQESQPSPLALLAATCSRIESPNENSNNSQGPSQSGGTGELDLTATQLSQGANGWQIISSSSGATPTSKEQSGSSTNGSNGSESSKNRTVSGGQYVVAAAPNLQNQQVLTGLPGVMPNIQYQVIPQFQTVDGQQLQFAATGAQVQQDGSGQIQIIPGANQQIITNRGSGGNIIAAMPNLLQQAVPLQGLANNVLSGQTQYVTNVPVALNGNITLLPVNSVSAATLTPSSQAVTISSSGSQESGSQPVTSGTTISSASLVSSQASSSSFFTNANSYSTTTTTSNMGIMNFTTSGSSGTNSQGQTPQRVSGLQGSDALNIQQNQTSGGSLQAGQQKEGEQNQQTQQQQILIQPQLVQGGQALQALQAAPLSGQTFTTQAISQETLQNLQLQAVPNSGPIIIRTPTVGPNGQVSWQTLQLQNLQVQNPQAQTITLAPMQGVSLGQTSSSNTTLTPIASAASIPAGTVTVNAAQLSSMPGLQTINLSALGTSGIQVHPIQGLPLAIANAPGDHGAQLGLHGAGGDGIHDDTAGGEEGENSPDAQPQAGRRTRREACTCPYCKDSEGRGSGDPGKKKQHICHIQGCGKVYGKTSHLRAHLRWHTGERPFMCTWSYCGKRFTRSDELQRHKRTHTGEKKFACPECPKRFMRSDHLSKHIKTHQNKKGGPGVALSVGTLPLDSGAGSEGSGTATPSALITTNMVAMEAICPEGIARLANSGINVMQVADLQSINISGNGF
Hepatocyte nuclear factor 6 (Homo sapiens), sequence (Q9UBC0 whole entry, looked up, the tested form may be a part): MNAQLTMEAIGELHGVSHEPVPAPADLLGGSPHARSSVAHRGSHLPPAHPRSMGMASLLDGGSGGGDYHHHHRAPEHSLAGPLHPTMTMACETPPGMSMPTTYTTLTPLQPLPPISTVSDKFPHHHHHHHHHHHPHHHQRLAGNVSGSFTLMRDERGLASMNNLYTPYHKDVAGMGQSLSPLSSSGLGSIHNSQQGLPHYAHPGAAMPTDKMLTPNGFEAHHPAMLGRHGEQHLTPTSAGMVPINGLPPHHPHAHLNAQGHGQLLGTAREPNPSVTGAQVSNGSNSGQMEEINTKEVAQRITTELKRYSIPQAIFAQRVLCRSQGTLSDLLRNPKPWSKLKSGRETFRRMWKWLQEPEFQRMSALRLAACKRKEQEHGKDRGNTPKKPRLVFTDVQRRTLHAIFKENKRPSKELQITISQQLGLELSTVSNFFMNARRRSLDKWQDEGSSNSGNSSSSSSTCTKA
Heat shock factor protein 1 (Homo sapiens), sequence (Q00613 whole entry, looked up): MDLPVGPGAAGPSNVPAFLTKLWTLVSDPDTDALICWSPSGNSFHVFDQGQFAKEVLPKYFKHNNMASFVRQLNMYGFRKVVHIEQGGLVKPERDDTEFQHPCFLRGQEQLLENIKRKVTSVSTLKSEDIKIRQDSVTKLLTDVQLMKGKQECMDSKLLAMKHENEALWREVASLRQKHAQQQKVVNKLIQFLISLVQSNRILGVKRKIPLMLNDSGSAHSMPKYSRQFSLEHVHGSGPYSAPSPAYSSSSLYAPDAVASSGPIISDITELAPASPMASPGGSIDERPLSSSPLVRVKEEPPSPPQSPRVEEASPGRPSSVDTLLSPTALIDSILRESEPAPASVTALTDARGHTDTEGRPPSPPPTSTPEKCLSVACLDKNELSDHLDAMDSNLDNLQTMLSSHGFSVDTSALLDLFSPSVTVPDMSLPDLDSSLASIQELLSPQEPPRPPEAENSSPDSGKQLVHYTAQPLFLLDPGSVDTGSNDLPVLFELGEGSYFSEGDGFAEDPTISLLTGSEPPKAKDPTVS

CCc1cccc(C)c1N
active: [11] 47.7 µM
not listed: [19]
inactive: all other assays above

Cc1c(Cl)cccc1Cl
not listed: [12]
inactive: all other assays above

N#CC1(N)CCCCC1
not listed: [11] | [12]
inactive: all other assays above

CCOC(=O)c1ccc(C)cc1
not listed: [11]
inactive: all other assays above

C=CC(=O)OCC(C)OCC(C)OCC(C)OC(=O)C=C (configuration not stated)
active: [3] 86.1 µM | [9] 46.1 µM | [10] 64.5 µM | [11] 2.25 µM | [13] 44.5 µM | [16] 100 µM
not listed: [19]
inactive: all other assays above

CCCCOCCOCCOC(C)=O
not listed: [12] | [14] | [18]
inactive: all other assays above

CCCC=C(C=O)CC
active: [11] 7.92 µM
not listed: [12] | [14]
inactive: all other assays above

Source: PubChem BioAssay (EPA / NIEHS)
